Measurements: PubChem BioAssay (Tox21)
Several values for one entry are separate records, joined by “and”; a condition that tells them apart may be missing. Identical values can stand only once. Results filed as inconclusive are left out. The source holds several records for some structures; these can differ, active in one and inactive in another. Activity calls are given as the source filed them. Unless noted, the call rests on the fitted dose curve.

Legend:
[1] = Nuclear factor erythroid 2-related factor 2/antioxidant responsive element (Nrf2/ARE) small molecule agonists: qHTS cell viability counter screen in human keratinocytes (AID 1919968; active means well fitted curve in the direction sought with a large enough effect in the repeat runs; an effect the other way counts as inactive or inconclusive; further: nearly all actives have a fitted effect of over 55% in size; further: potency means the concentration at half of the fitted maximal effect)
In short: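 HaCaT ARE reporter line, 1,500 cells/well; 5 h settle, 37 C/5% CO2; cpd in DMSO pinned; 23 h exposure; CellTiter-Fluor, 1 h; fluorescence.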

[2] = Nuclear factor erythroid 2-related factor 2/antioxidant responsive element (Nrf2/ARE) small molecule agonists: luciferase reporter gene qHTS assay in human keratinocytes (AID 1919969); further: nearly all actives have a fitted effect of over 35% in size; further: potency means the concentration at half of the fitted maximal effect
[3] = target: Gonadotropin-releasing hormone receptor (Homo sapiens) (UniProt P30968); assay: Human gonadotropin-releasing hormone receptor (GnRHR) small molecule agonists, calcium flux assay in GnRHR-HEK293 cells (AID 1920063); further: nearly all actives have a fitted effect of over 35% in size; further: potency means the concentration at half of the fitted maximal effect
In short: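 GnRHR-HEK293, 1500 cells/well, 18 h 37 C/5% CO2; Ca dye 1 h 37 C; cpd pinned (DMSO), agonist mode; kinetic FL 480/540, 3 min, 1 s reads; 15 conc, n=3.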

[4] = target: KiSS-1 receptor (Homo sapiens) (UniProt Q969F8); assay: Human kisspeptin (KISS1R) small molecule agonists, calcium flux assay in KISS1R-HEK293 cells (AID 1920064; active means well fitted curve in the direction sought with a large enough effect in the repeat runs; an effect the other way counts as inactive or inconclusive)
In short: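 Stable human KISS1R HEK293 line; 18 h plating, 37 C/5% CO2; calcium dye 1 h 37 C; compound pin transfer; kinetic fluorescence Ex/Em 480/540, 3 min.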

[5] = p53 small molecule agonists, cell-based qHTS assay with human liver microsomes (AID 1963577);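 further: p53 response element beta-lactamase reporter cells with liver microsomes plus NADPH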
In short: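 HLM-supplemented p53RE-bla reporter assay: 16 h compound exposure at 37 C, microsomes and NADPH each 0.5 mg/mL final, read by fluorescence intensity.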

[6] = p53 small molecule agonists, cell-based qHTS assay with rat liver microsomes (AID 1963578)
In short: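 Quantitative HTS of the Tox21 10K library: p53RE-bla cells, rat liver microsomes plus NADPH at 0.5 mg/mL final each, 16 h at 37 C, beta-lactamase fluorescence detection.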

[7] = p53 small molecule agonists, cell-based qHTS assay with human liver microsomes: qHTS cell viability counter screen (AID 1963579); further: nearly all actives have a fitted effect of over 45% in size; further: potency means the concentration at half of the fitted maximal effect
In short: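 Viability of p53RE-bla cells is measured as CellTiter-Glo luminescence following a 16 h, 37 C incubation with compound, liver microsomes from human donors and NADPH.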

[8] = p53 small molecule agonists, cell-based qHTS assay with rat liver microsomes: qHTS cell viability counter screen (AID 1963580); further: nearly all actives have a fitted effect of over 45% in size; further: potency means the concentration at half of the fitted maximal effect
In short: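 In HCT-116 cells carrying a p53 response element-bla reporter, compounds were metabolically activated in situ by rat liver microsomes with NADPH over 16 h. Cell ATP content then served as the cytotoxicity measure.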

[9] = p53 small molecule agonists, cell-based qHTS assay: qHTS cell viability counter screen (AID 1963581); further: nearly all actives have a fitted effect of over 45% in size; further: potency means the concentration at half of the fitted maximal effect
In short: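 HCT-116 p53RE-bla cells, 4,000/well, plated 5 h before compound pin transfer; 16 h at 37 C; bla substrate 2 h RT; then CellTiter-Glo, 30 min RT, luminescence.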

[10] = p53 small molecule agonists, cell-based qHTS assay (AID 1963582; active means well fitted activation curve with a large enough effect in the signal ratio in the repeat runs, not every such curve was filed as active; the % refers to the signal ratio)
In short: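 Reporter line: p53RE-bla. Pre-incubation 5 h, 37 C, 5% CO2; compound (DMSO, pin tool) 16 h, 37 C; B/G FRET substrate 2 h RT; fluorescence intensity read.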

[11] = target: 5-hydroxytryptamine receptor 2A (Homo sapiens) (UniProt P28223); assay: 5-hydroxytryptamine receptor 2A (HTR2A) small molecule antagonists, cell-based qHTS assay (AID 1963586); further: nearly all actives have a fitted effect of over 45% in size
In short: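 Antagonist-mode intracellular calcium assay: DOI (4 nM) added after 5 min compound pre-incubation at room temperature to dye-loaded HTR2A-CHO cells. Fluorescence followed for 3 min, sampled every second.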

[12] = target: 5-hydroxytryptamine receptor 2A (Homo sapiens) (UniProt P28223); assay: 5-hydroxytryptamine receptor 2A (HTR2A) small molecule agonists, cell-based qHTS assay (AID 1963587); further: nearly all actives have a fitted effect of over 30% in size; further: potency means the concentration at half of the fitted maximal effect
In short: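 HTR2A-CHO cells, plated 18 h at 37 C/5% CO2, dye-loaded 1 h at 37 C; compounds in DMSO added by pin tool (agonist mode). Intracellular calcium flux read as kinetic fluorescence on FDSS over 2 min at 1 s intervals.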

[13] = target: Muscarinic acetylcholine receptor M1 (Homo sapiens) (UniProt P11229); assay: Cholinergic receptor muscarinic 1 (CHRM1) small molecule antagonists, cell-based qHTS assay (AID 1963588); further: nearly all actives have a fitted effect of over 40% in size
In short: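 CHRM1-CHO calcium-flux assay, antagonist mode. Cells were seeded 18 h, dye-loaded 1 h at 37 C and given compound for 5 min at RT, then acetylcholine was added at 50nM. FDSS fluorescence was read 3 min; 15 concentrations, three runs.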

[14] = target: Muscarinic acetylcholine receptor M1 (Homo sapiens) (UniProt P11229); assay: Cholinergic receptor muscarinic 1 (CHRM1) small molecule agonists, cell-based qHTS assay (AID 1963589); further: nearly all actives have a fitted effect of over 35% in size
In short: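 Human M1 in stable CHO line; 18 h plating, 1 h dye load 37 C; cpd added (agonist mode); Ca2+ fluorescence kinetic read, 1 s intervals; 15 conc, 3 runs.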

[15] = cAMP Responsive Elements (CRE) small molecule agonists, cell-based qHTS assay (AID 1963590)
In short: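 HEK 293T CRE-bla, 2,000 cells/well, 18 h preincubation 37 C/5% CO2; cpds (DMSO) pinned, 3 h; LiveBLAzer B/G FRET substrate, 2 h RT.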

[16] = cAMP Responsive Elements (CRE) small molecule antagonists, cell-based qHTS assay (AID 1963591; active means well fitted inhibition curve with a large enough effect in the signal ratio in the repeat runs, not every such curve was filed as active; the % refers to the signal ratio)
In short: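 Beta-lactamase reporter read by FRET substrate (LiveBLAzer B/G) after 2 h at room temperature. CRE-bla HEK293T cells had received compound plus 0.25 uM (final) NKH477 for 3 h at 37 °C.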

[17] = target: Beta-2 adrenergic receptor (Homo sapiens) (UniProt P07550); assay: Adrenergic beta2 receptor (ADRB2) small molecule antagonists, cell-based qHTS assay (AID 1963592); further: series mostly up to about 92 µM; nearly all actives have a fitted effect of over 50% in size
In short: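 Cells (CHO, stable ADRB2 overexpression) incubated 18-20hr at 37C; compounds added from DMSO; agonist mix (1nM isoproterenol, 100uM IBMX, 25uM Ro-20-1724) added; 0.5hr RT; d2-cAMP and anti-cAMP-cryptate added; 1hr RT; 665/615 nm read.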

[18] = target: D(2) dopamine receptor (Homo sapiens) (UniProt P14416); assay: Dopamine D2 receptor (DRD2) small molecule agonists, cell-based qHTS assay (AID 1963594); further: nearly all actives have a fitted effect of over 35% in size
In short: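 HEK293 cells stably expressing DRD2 were cultured 24 h at 37 C, then given Ro20-1724 (0.1 mM final) and compounds for 10 min at room temperature. NKH477 (200nM) was then added for 30 min. cAMP was read by HTRF.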

[19] = target: D(2) dopamine receptor (Homo sapiens) (UniProt P14416); assay: Dopamine D2 receptor (DRD2) small molecule antagonists, cell-based qHTS assay (AID 1963595; active means well fitted inhibition curve with a large enough effect in the signal ratio in the repeat runs, with a control signal flat; the % refers to the signal ratio)
In short: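 HEK293 cells stably expressing DRD2, preincubated with 0.1 mM Ro20-1724 and compounds 10 min, were stimulated with 200 nM NKH477 plus 12 nM quinpirole for 30 min at room temperature; cAMP measured by HTRF (665/620 nm).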

[20] = target: Beta-2 adrenergic receptor (Homo sapiens) (UniProt P07550); assay: Adrenergic beta2 receptor (ADRB2) small molecule agonists, cell-based qHTS assay (AID 1963593);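 further: CHO cells stably overexpressing human ADRB2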
In short: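 CHO cells stably over-expressing ADRB2 were plated overnight at 37C, then dosed with compounds plus a stimulation mix containing 100uM IBMX and 25uM Ro-20-1724 for 0.5hr at room temperature. cAMP was measured by HTRF competition, 1hr.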

Measured: Potency

Sequence of 5-hydroxytryptamine receptor 2A (Homo sapiens) (P28223 whole entry, looked up): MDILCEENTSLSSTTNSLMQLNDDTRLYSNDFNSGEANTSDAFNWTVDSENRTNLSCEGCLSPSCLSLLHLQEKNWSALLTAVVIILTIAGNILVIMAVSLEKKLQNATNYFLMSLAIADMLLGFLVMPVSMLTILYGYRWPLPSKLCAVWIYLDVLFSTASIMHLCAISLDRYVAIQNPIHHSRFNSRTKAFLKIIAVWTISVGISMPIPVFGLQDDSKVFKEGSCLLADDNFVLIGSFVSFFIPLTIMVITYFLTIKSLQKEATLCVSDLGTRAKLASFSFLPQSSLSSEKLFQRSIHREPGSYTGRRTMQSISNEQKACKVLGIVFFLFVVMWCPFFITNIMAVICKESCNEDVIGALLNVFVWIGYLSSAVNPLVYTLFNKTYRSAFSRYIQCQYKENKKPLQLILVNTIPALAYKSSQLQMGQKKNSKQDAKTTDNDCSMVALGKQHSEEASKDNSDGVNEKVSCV
Sequence of D(2) dopamine receptor (Homo sapiens) (P14416 whole entry, looked up): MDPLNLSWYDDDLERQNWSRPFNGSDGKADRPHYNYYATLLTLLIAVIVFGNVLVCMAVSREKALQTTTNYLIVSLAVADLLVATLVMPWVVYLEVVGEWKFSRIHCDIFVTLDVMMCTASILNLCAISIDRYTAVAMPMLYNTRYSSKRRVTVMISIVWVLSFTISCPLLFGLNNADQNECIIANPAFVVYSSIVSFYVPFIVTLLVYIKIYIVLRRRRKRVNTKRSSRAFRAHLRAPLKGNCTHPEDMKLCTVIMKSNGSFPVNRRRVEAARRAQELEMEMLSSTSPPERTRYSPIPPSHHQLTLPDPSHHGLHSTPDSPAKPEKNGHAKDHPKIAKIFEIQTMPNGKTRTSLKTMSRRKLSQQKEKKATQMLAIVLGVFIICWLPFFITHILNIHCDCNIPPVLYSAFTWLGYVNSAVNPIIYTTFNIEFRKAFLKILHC
Sequence of KiSS-1 receptor (Homo sapiens) (Q969F8 whole entry, looked up): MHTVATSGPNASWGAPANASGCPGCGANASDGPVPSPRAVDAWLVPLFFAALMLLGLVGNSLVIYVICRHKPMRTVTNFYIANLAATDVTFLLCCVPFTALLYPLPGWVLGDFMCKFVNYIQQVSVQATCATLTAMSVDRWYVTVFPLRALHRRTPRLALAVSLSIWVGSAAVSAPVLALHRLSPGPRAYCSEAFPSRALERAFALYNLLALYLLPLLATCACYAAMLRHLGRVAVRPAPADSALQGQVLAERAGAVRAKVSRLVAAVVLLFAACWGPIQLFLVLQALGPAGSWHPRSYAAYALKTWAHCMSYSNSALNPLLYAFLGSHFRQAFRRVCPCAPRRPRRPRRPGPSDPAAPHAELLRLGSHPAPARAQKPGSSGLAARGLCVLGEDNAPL
Sequence of Beta-2 adrenergic receptor (Homo sapiens) (P07550 whole entry, looked up): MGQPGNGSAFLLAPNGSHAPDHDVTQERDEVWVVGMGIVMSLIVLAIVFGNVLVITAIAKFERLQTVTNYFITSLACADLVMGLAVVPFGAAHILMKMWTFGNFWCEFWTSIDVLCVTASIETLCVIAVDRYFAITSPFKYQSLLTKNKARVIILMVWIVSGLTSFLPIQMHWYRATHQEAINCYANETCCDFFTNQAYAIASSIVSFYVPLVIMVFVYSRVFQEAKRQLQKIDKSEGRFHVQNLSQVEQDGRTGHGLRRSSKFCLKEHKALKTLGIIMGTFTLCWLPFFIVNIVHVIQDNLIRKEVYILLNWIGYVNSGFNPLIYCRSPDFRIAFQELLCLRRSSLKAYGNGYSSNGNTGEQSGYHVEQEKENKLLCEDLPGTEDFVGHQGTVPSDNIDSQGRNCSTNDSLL
Sequence of Gonadotropin-releasing hormone receptor (Homo sapiens) (P30968 whole entry, looked up): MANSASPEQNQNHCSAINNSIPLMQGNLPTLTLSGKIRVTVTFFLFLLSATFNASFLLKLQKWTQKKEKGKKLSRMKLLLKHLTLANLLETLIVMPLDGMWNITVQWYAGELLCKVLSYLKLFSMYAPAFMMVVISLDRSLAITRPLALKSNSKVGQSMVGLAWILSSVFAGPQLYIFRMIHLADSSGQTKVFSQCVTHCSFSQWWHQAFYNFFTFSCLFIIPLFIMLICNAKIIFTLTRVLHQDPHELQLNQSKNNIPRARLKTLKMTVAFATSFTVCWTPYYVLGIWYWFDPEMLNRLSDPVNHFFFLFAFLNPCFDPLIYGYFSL
Sequence of Muscarinic acetylcholine receptor M1 (Homo sapiens) (P11229 whole entry, looked up): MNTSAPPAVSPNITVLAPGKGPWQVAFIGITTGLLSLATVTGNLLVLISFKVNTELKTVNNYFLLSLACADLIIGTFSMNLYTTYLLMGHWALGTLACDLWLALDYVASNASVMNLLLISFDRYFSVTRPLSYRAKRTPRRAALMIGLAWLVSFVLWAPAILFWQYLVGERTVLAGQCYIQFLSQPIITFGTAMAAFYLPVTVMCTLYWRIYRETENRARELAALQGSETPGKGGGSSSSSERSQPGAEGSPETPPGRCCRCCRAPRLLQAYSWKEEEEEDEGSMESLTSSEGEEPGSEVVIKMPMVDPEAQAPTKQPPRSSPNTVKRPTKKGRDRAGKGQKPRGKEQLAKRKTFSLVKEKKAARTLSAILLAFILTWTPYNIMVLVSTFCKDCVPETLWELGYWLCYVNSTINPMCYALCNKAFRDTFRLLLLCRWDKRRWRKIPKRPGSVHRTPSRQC

CC(C)(C)C(=O)C(Cl)Cl
not listed: [20]
inactive: all other assays above

c1ccc2c(c1)Nc1ccccc1S2
61.1 µM (active) and inactive: [2]
not listed: [11] | [12] | [13] | [14] | [20]
inactive: all other assays above

c1ccc(N=NNc2ccccc2)cc1
active: [2] 28.3 µM and 61.1 µM
not listed: [11] | [20]
inactive: all other assays above

CCC(C)(C)c1ccc(O)cc1
61.8 µM (active) and inactive: [1]
55.5 µM (active) and inactive: [12]
not listed: [11] | [15] | [16] | [17]
inactive: all other assays above

C=CC(=O)OCCO
not listed: [20]
inactive: all other assays above

N#CSCSC#N
inactive: [4] | [5] | [6] | [11] | [13] | [18]
active: [1] 14 µM and 21.5 µM | [2] 15.2 µM | [3] 39.8 µM | [7] 26.3 µM | [8] 37.2 µM | [9] 46.8 µM | [12] 50.1 µM and 48.5 µM

CN1CC[C@]23c4c5ccc(O)c4O[C@H]2[C@@H](O)CC[C@H]3[C@H]1C5
not listed: [15] | [16] | [17]
inactive: all other assays above

CCCCCCCCCCBr
not listed: [10] | [18]
inactive: all other assays above

O=C(O)COc1ccccc1
not listed: [11] | [20]
inactive: all other assays above

COC(=O)Cc1ccccc1
not listed: [10]
inactive: all other assays above

Cc1ccc(C(=O)Cl)cc1
not listed: [12]
inactive: all other assays above

CCN(CC)CCN1C(=O)CN=C(c2ccccc2F)c2cc(Cl)ccc21
not listed: [20]
inactive: all other assays above

Nc1nc(N)nc(Cl)n1
not listed: [10]
inactive: all other assays above

ClCCOCCCl
not listed: [14]
inactive: all other assays above

c1ccc2c(c1)CCCC2
not listed: [10] | [19]
inactive: all other assays above
